Reference: PubChem BioAssay
A number with no mark means an inactive call. For part of these data: Results with a measured potency or affinity are listed apart. Calls of active or inactive are those of the source. Unless noted, how the calls were made is not given here.

How the values were obtained:
[1] = antimalarial activity against Dd2 strain (AID 2302;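 active means growth inhibition above 50% at the single 2 µM test dose, taken to imply half-maximal potency below 2 µM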;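 further: 0% = DMSO untreated growth and 100% = chloroquine plus artemisinin killed control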); conditions: P. falciparum Dd2 in RBCs, LDH growth readout, 72 h; at 2 µM; hits give high values
[2] = HepG2 cytotoxicity, primary screen, cytotoxicity control for P. falciparum antimalarial project, cell-based, ATP luminescence (AID 2303;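 active means inhibition above 50%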;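 further: 0% = DMSO wells and 100% = digitonin-killed cells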); conditions: HepG2 viability, 24-48 h, at 10 µM, hits give high values
[3] = biological target: L-lactate dehydrogenase (Plasmodium falciparum (isolate CDC / Honduras)) (UniProt Q27743); assay: PfLDH activity inhibition – cell lysate, 3D7 strain, counter-screen for P. falciparum growth inhibition project (AID 2304);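 further: 0% = vehicle and 100% = reference inhibitor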; conditions: P. falciparum 3D7 crude extract, LDH APAD/NBT absorbance; at 2 µM; hits give high values
Sequence of L-lactate dehydrogenase (Plasmodium falciparum (isolate CDC / Honduras)) (Q27743 whole entry, looked up): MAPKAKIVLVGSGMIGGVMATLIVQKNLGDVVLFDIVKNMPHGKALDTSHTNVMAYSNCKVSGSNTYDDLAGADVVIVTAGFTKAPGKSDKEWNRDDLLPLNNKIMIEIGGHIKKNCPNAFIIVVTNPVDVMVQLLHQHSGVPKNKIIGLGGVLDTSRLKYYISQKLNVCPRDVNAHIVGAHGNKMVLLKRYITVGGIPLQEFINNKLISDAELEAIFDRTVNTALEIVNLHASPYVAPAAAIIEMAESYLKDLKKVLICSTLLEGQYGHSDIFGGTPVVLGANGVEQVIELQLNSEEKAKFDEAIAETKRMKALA

[4] = inhibition of 3D7 malaria parasite growth – strain 3D7 (AID 2306);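 further: 0% = DMSO wells and 100% = chloroquine plus artemisinin control wells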; conditions: P. falciparum 3D7 erythrocytic growth, LDH absorbance, 72 h; at 2 µM; hits give high values
[5] = biological target: Calcium-dependent protein kinase 1 (Plasmodium falciparum (isolate 3D7)) (UniProt P62344); assay: PfCDPK1 kinase inhibitors, biochemical, TCAMS library (AID 1159585; cut-off not given, nearly all actives have IC50 up to about 0.98 µM;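 further: inhibitors leave more ATP so luminescence rises with inhibition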); conditions: recombinant PfCDPK1, Kinase-Glo ATP depletion luminescence
Sequence of Calcium-dependent protein kinase 1 (Plasmodium falciparum (isolate 3D7)) (P62344 whole entry, looked up): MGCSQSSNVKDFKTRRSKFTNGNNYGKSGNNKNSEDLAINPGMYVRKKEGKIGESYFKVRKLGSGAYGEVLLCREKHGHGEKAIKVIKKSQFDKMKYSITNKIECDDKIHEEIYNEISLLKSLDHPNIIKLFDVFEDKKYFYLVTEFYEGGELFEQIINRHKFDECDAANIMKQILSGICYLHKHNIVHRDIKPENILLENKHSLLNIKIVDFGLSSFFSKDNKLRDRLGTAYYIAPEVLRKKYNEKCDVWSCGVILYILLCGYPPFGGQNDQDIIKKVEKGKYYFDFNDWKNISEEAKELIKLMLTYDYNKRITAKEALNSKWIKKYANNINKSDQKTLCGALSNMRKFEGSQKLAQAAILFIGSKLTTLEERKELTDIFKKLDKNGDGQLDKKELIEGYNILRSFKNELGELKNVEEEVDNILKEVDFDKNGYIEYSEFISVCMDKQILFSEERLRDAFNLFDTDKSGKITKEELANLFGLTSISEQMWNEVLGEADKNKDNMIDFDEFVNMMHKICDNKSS

[6] = biological target: Plasmodium falciparum protein kinase 6 (PK6, PF3D7_1337100) (UniProt Q8IDW1); assay: PfPK6 kinase inhibitors, biochemical, TCAMS library (AID 1159586); conditions: recombinant PfPK6, Kinase-Glo ATP depletion luminescence
Sequence of Plasmodium falciparum protein kinase 6 (PK6, PF3D7_1337100) (Q8IDW1 1-305): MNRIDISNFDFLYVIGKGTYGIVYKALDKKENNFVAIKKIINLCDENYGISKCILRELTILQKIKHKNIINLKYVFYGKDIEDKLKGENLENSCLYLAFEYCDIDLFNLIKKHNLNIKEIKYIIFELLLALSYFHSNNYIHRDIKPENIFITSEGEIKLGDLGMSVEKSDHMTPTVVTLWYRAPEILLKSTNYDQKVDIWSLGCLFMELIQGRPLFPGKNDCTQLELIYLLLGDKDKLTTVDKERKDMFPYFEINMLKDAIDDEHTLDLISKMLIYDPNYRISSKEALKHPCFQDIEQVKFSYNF

[7] = biological target: Protein kinase 7 (PK7), Plasmodium falciparum 3D7 (PF3D7_0213400) (UniProt Q7YTF7); assay: inhibition of Plasmodium PK7 catalytic activity – biochemical, TCAMS antimalarial set, Kinase-Glo luminescence (AID 1159587); conditions: recombinant PfPK7, Kinase-Glo ATP depletion luminescence
Sequence of Protein kinase 7 (PK7), Plasmodium falciparum 3D7 (PF3D7_0213400) (Q7YTF7 1-343): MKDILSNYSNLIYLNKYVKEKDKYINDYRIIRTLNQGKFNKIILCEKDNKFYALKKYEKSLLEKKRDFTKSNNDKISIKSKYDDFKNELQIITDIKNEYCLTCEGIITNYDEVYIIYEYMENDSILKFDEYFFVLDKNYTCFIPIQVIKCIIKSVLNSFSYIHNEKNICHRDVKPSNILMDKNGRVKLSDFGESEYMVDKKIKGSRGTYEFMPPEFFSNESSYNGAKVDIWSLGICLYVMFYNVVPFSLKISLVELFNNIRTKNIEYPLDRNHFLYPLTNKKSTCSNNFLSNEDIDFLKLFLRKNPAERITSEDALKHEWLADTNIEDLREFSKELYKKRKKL

[8] = biological target: Calcium-dependent protein kinase 4 (Plasmodium falciparum (isolate 3D7)) (UniProt Q8IBS5); assay: PfCDPK4 kinase inhibitors, biochemical, TCAMS library (AID 1159588; cut-off not given, nearly all actives have IC50 up to about 0.91 µM); conditions: recombinant PfCDPK4, Kinase-Glo ATP depletion luminescence
Sequence of Calcium-dependent protein kinase 4 (Plasmodium falciparum (isolate 3D7)) (Q8IBS5 whole entry, looked up): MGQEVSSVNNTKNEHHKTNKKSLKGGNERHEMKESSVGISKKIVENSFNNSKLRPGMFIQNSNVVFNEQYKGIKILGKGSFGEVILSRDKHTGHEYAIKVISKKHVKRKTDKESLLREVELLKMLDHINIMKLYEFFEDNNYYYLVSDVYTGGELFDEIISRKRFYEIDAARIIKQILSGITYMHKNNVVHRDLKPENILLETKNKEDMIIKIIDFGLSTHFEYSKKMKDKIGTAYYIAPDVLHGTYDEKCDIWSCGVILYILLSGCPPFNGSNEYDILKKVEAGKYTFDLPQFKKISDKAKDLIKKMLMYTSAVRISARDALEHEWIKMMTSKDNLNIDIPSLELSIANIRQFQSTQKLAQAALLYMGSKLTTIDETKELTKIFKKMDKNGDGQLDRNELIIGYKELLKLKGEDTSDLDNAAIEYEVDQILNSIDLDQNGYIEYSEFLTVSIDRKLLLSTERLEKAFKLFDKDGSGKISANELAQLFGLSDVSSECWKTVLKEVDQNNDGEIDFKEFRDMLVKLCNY

Compound	growth inhibition [1]	inhibition [2]	inhibition [3] [%]	growth inhibition [4]	outcome [5]	outcome [6]	outcome [7]	outcome [8]
CCc1cn(CCc2ccccc2)c2ccc(C(=O)N[C@@H](Cc3ccccc3)[C@H](O)CNC(C)(C)CCCC(C)C)cc12	99% (active)	66% (active)	5	98% (active)	inactive	inactive	inactive	inactive
COC(=O)c1cccc(CNCc2cccc(-c3ccc(-c4nc5ccccc5[nH]4)s3)c2)c1	59% (active)	-2%	-6	93% (active)	inactive	inactive	inactive	inactive
c1ccc(CNCCn2c(-c3ccc4c(c3)CCO4)nc3c(N4CCCC4)cccc32)cc1	85% (active)	9%	-4	82% (active)	inactive	inactive	inactive	inactive
Cc1ccc(Cn2cnc(N3CC(C)NC(C)C3)cc2=O)cc1NC(=O)Nc1ccc(-c2ccccc2)cc1 (configuration not stated)	15%	18%	4	96% (active)	inactive	inactive	inactive	inactive
O=C(NC1CCC(CCN2Cc3ccc(Br)cc3C2)CC1)c1cccc(-c2cccnc2)c1 (configuration not stated)	73% (active)	14%	5	99% (active)	inactive	inactive	inactive	inactive
CCCCCCCc1c(C)[nH]c2ccccc2c1=O	96% (active)	-14%	-7	98% (active)	inactive	inactive	inactive	inactive
CC1CN=C(c2ccc(NC(=O)c3ccc(C(=O)Nc4ccc(C5=NCC(C)N5)cc4)cc3)cc2)N1 (configuration not stated)	100% (active)	15%	-7	99% (active)	inactive	inactive	inactive	inactive
CCN1CCC(N(Cc2ccc(-c3ccc(Cl)cc3)cc2)C(=O)Cn2c(CCc3cccc(F)c3F)cc(=O)c3ccccc32)CC1	95% (active)	100% (active)	-7	99% (active)	inactive	inactive	inactive	inactive
O=C(CSc1nc2ccccc2c(=O)n1CC1CCCO1)Nc1cc(C(F)(F)F)ccc1Cl (configuration not stated)	95% (active)	12%	-2	97% (active)	inactive	inactive	inactive	inactive
CC1(C)N=C(N)N=C(N)N1OCCCOc1ccccc1Cl	94% (active)	64% (active)	1	96% (active)	inactive	inactive	inactive	inactive
Cc1ccc(O)cc1Nc1ccnc2cc(-c3csc(CN(C)CCN(C)C)n3)ccc12	80% (active)	3%	4	101% (active)	inactive	inactive	inactive	inactive
CN1CCCC1CCNCc1cccc(-c2cnc(N3CCCC(C)(C)C3)nc2)c1 (configuration not stated)	95% (active)	99% (active)	5	98% (active)	inactive	inactive	inactive	inactive
COc1ccc(CCN(C)CCCCc2ccc(NC(=O)c3cccc4c(=O)c5cc(F)ccc5sc34)cc2)cc1OC	49%	98% (active)	0	96% (active)	inactive	inactive	inactive	inactive
CCCN(CCCN(CCCN(CCC)C(C)C)c1cc(C)nc(Nc2ccc(Cl)cc2)n1)C(C)C	99% (active)	39%	0	102% (active)	inactive	inactive	inactive	inactive
CC(C)NCc1ccc(-c2ccc(NC(=O)c3cccc(Cl)c3)cc2)cc1	14%	36%	-2	100% (active)	inactive	inactive	inactive	inactive
Cc1cc(C=C2SC(=Nc3ccccc3)N(C3CCCC3)C2=O)c(C)n1-c1ccc(Cl)cc1	70% (active)	-8%	-1	100% (active)	inactive	inactive	inactive	inactive
Cc1cccc2[nH]c(-c3ccc(-c4ccc(NC(=O)CN5CCN(C)CC5)cc4)cc3)nc12	83% (active)	29%	1	100% (active)	inactive	inactive	inactive	inactive
CCc1sc(CN(CCCNc2cc(=O)c3ccccc3[nH]2)Cc2sc(CC)c(Br)c2-c2ccsc2)c(-c2ccsc2)c1Br	98% (active)	10%	0	99% (active)	inactive	inactive	inactive	inactive
COc1cc(F)c2nccc([C@@H](O)CN3CCC(NCc4nc5c(F)cccc5[nH]4)CC3)c2c1	5%	11%	-4	99% (active)	inactive	inactive	inactive	inactive
COc1ccc2nccc([C@@H](O)CN3CCC(NC(=O)/C=C/c4cccc(NC(C)=O)c4)CC3)c2c1	60% (active)	5%	0	90% (active)	inactive	inactive	inactive	inactive

Compound	growth inhibition [1]	inhibition [2]	inhibition [3] [%]	growth inhibition [4]	outcome [5]	outcome [6]	outcome [7]	outcome [8]
COc1ccc(CNCc2ccc(F)cc2)cc1-c1cccc(S(=O)(=O)NCCN2CCCC2)c1	54% (active)	43%	-3	101% (active)	inactive	inactive	inactive	inactive
Cc1ccc(C2CCN(CCCCNC(=O)c3ccc(-c4ccc(C#N)cc4)cc3)CC2)c(O)c1	90% (active)	45%	-3	100% (active)	inactive	inactive	inactive	inactive
CCC[C@@H]([C@@H](CC1CCCCC1)C(=O)N[C@H](C(=O)Nc1nccs1)C(C)(C)SC)N(O)C=O	98% (active)	51% (active)	7	97% (active)	inactive	inactive	inactive	inactive
O=C(Nc1cccc(CN2CCCN(Cc3ncc[nH]3)CC2)c1)c1cc2ccccc2s1	35%	22%	-2	99% (active)	inactive	inactive	inactive	inactive
CC(C)CCCC(C)(C)NC[C@@H](O)[C@H](Cc1ccccc1)NC(=O)c1cc(NC(C)C)cc(N2CCCCS2(=O)=O)c1	98% (active)	2%	-1	98% (active)	inactive	inactive	inactive	inactive
Cc1cc(N2CCCC2)nc(Nc2ccc(NC(=O)Cc3ccccc3)cc2)n1	72% (active)	71% (active)	-4	102% (active)	inactive	inactive	inactive	inactive
COc1cc(C(=O)N2N=C(c3c(-c4ccccc4)c4cc(Br)ccc4[nH]c3=O)CC2c2cccc([N+](=O)[O-])c2)cc(OC)c1OC (configuration not stated)	95% (active)	1%	4	93% (active)	inactive	inactive	inactive	inactive
O=C(Nc1ccc(OC2CCN(Cc3ccsc3)C2)c(Cl)c1)c1ccc2ncccc2c1 (configuration not stated)	10%	84% (active)	-1	88% (active)	inactive	inactive	inactive	inactive
COc1ccc(NC(=O)[C@H](CC(C)C)Nc2cc(C)nc(NCCc3ccccc3)n2)cc1	74% (active)	13%	-2	101% (active)	inactive	inactive	inactive	inactive
COc1ccc(CNCc2cccc(-c3ccc(-c4nc5ccccc5[nH]4)s3)c2)cc1	52% (active)	14%	0	90% (active)	inactive	inactive	inactive	inactive
Fc1ccc2nc(-c3cccc(-c4ccc(CN5CCCCC5)cc4)c3)[nH]c2c1	97% (active)	46%	-2	99% (active)	inactive	inactive	inactive	inactive
COc1cc(C(=O)Nc2cccc(-c3cn4ccc(C)cc4n3)c2)cc(OC)c1OC	83% (active)	-1%	1	97% (active)	inactive	inactive	inactive	inactive
Cc1[nH]c(C)c(-c2ccc(OCc3ccc(OC(F)(F)F)cc3)nc2)c(=O)c1Br	97% (active)	10%	7	98% (active)	inactive	inactive	inactive	inactive
O=C(/C=C/c1ccc(Cl)c(Cl)c1)NCCCCCN1CCC(NC(=O)c2ccc([N+](=O)[O-])cc2)CC1	6%	36%	-2	100% (active)	inactive	inactive	inactive	inactive
O=C(/C=C/c1ccc(Cl)c(Cl)c1)NCCCCN1CCCN(C(=O)Nc2ccc(F)c(Cl)c2)CC1	2%	69% (active)	1	87% (active)	inactive	inactive	inactive	inactive
Fc1ccc(-c2cc(NCCCn3ccnc3)nc(-c3cccnc3)n2)cc1	70% (active)	11%	0	99% (active)	inactive	inactive	inactive	inactive
O=[N+]([O-])c1cccc(CNCC2CCN(CCc3ccccc3)CC2)c1	11%	15%	-6	98% (active)	inactive	inactive	inactive	inactive
COc1c(C2CCN(CCCCNC(=O)c3ccc(-c4ccc(Cl)cc4)c(OCC(N)=O)c3)CC2)ccc2c1CCCC2	11%	43%	3	97% (active)	inactive	inactive	inactive	inactive
CCOC(=O)c1ccc(NC(=O)N(Cc2ccc(-c3cccc(CN4CCNCC4)c3)cc2)C2CCN(Cc3ccccc3)CC2)cc1	55% (active)	19%	4	100% (active)	inactive	inactive	inactive	inactive
